Measurements reported in the supplement of paper PMC6555819.

Key:
Assay in all cases: PBM binding z-score (relative to random genomic background probes); higher = stronger binding; sequences stand for … in GC…GCGATTGACAGCGTAGAATGAAGG
[1] = test system: RARb homodimer (NR concentration 270 nM)
In short: (§1)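 Ligand-free nuclear receptor dimers were bound for 1 h to custom Agilent 4×180K protein-binding microarrays. Detection used antibodies against each partner (one per run). Binding z-scores rest on regression-normalized fluorescence, with random background probes as the reference.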

[2] = test system: RARg:RXRa (NR concentration 270 nM, RXRa partner concentration 90 nM)
In short: as §1

[3] = test system: RARg homodimer (NR concentration 270 nM)
In short: as §1

[4] = test system: RXRa DBDmut IVT, anti-RXR (DBD mutation: RXRa K156A/R161A, NR concentration 90 nM)
In short: as §1

[5] = test system: RXRa homodimer (NR concentration 180 nM)
In short: as §1

[6] = test system: THRa:RXRa (NR concentration 90 nM, RXRa partner concentration 90 nM)
In short: as §1

[7] = test system: THRa homodimer (NR concentration 90 nM)
In short: as §1

[8] = test system: VDR homodimer (NR concentration 270 nM)
In short: as §1

Q: How did the PBM binding z-score [1] turn out when CAAACTAGGTCAAAGGTAAAAGTCGAGCCAACCA was run?
A: 2.87

Q: What about the PBM binding z-score [2] of the same sequence?
A: 5.02

Q: What about the PBM binding z-score [3] of the same sequence?
A: 4.78

Q: What about the PBM binding z-score [4] of the same sequence?
A: 2.02

Q: And the PBM binding z-score [5]?
A: 5.74

Q: And the PBM binding z-score [6]?
A: 3.26

Q: What about the PBM binding z-score [7] of the same sequence?
A: 0.692

Q: And the PBM binding z-score [8]?
A: 0.479

Q: What does the source list for AAACCAAGGTGATCGTGAGGTCGTTGATACTAAC?
A: PBM binding z-score [1]: 1.41; PBM binding z-score [2]: 2.02; PBM binding z-score [3]: 0.373; PBM binding z-score [4]: 0.896; PBM binding z-score [5]: 1.55; PBM binding z-score [6]: 3.5; PBM binding z-score [7]: 2.46; PBM binding z-score [8]: 2.81

Q: How did the PBM binding z-score [1] turn out when CATAGCAGGCCAGGGTCACTCAAGCATTTCGCTT was run?
A: 3.09

Q: What about the PBM binding z-score [2] of the same sequence?
A: 3.13

Q: And the PBM binding z-score [3]?
A: 2.89

Q: What about the PBM binding z-score [4] of the same sequence?
A: 0.718

Q: What about the PBM binding z-score [5] of the same sequence?
A: 3.61

Q: And the PBM binding z-score [6]?
A: 3.07

Q: What about the PBM binding z-score [7] of the same sequence?
A: 1.43

Q: And the PBM binding z-score [8]?
A: 1.81

Q: Which PBM binding z-score [1] does the source give for TCTTGTAGATCAGCAGGCTAAGAAAGCTGGCCAA here?
A: -0.81

Q: And the PBM binding z-score [2]?
A: -0.564

Q: What about the PBM binding z-score [3] of the same sequence?
A: -0.754

Q: And the PBM binding z-score [4]?
A: 0.38

Q: And the PBM binding z-score [5]?
A: -0.261

Q: What about the PBM binding z-score [6] of the same sequence?
A: -0.424

Q: What about the PBM binding z-score [7] of the same sequence?
A: -1.21

Q: What about the PBM binding z-score [8] of the same sequence?
A: -0.475

Q: What does the source list for TCGAGTAGGTTACCAATGGGGCATACAGCTTTCT?
A: PBM binding z-score [1]: 0.633; PBM binding z-score [2]: 1.41; PBM binding z-score [3]: 0.627; PBM binding z-score [4]: 0.223; PBM binding z-score [5]: 1.01; PBM binding z-score [6]: 0.248; PBM binding z-score [7]: -0.753; PBM binding z-score [8]: -0.212

Q: CGTCCAAAGTCAATGCTAGGTCAGTGAAAGCATT was tested. Which PBM binding z-score [1] did it give?
A: 2.39

Q: What about the PBM binding z-score [2] of the same sequence?
A: 2.4

Q: And the PBM binding z-score [3]?
A: 1.31

Q: What about the PBM binding z-score [4] of the same sequence?
A: 0.43

Q: And the PBM binding z-score [5]?
A: 0.344

Q: And the PBM binding z-score [6]?
A: 2.01

Q: What about the PBM binding z-score [7] of the same sequence?
A: 0.698

Q: What about the PBM binding z-score [8] of the same sequence?
A: 0.435

Q: What does the source list for ATATGTAGGTTAAGGGTCATTCGGGTTGGTTCGC?
A: PBM binding z-score [1]: 3.7; PBM binding z-score [2]: 4.87; PBM binding z-score [3]: 3.3; PBM binding z-score [4]: 2.32; PBM binding z-score [5]: 6.11; PBM binding z-score [6]: 3.39; PBM binding z-score [7]: 1.95; PBM binding z-score [8]: 5.4

Q: CGAACTAGGTCATTGACCGGACAGTGAATAGTAA was tested. Which PBM binding z-score [1] did it give?
A: 2.74

Q: What about the PBM binding z-score [2] of the same sequence?
A: 4.42

Q: And the PBM binding z-score [3]?
A: 4.59

Q: What about the PBM binding z-score [4] of the same sequence?
A: 2.25

Q: And the PBM binding z-score [5]?
A: 2.82

Q: And the PBM binding z-score [6]?
A: 2.57

Q: What about the PBM binding z-score [7] of the same sequence?
A: 0.878

Q: And the PBM binding z-score [8]?
A: 1.18

Q: How did the PBM binding z-score [1] turn out when ACTGACGGGTCAACGAGGTTATAGCACGCGTATA was run?
A: 3.27

Q: And the PBM binding z-score [2]?
A: 4.88

Q: And the PBM binding z-score [3]?
A: 4.97

Q: And the PBM binding z-score [4]?
A: 1.69

Q: What about the PBM binding z-score [5] of the same sequence?
A: 5.11

Q: What about the PBM binding z-score [6] of the same sequence?
A: 3.63

Q: And the PBM binding z-score [7]?
A: 0.781

Q: And the PBM binding z-score [8]?
A: 3.7

Q: Which results are given for TCGAGTAGGCTAGTCGGGGCATTCAGCCAACATA?
A: PBM binding z-score [1]: -0.562; PBM binding z-score [2]: -0.554; PBM binding z-score [3]: -0.738; PBM binding z-score [4]: -0.313; PBM binding z-score [5]: -0.347; PBM binding z-score [6]: -0.266; PBM binding z-score [7]: -0.771; PBM binding z-score [8]: -0.582

Q: TCGAGAAGGTTAGTCGGGGCATTCAGCCAACATA was tested. Which PBM binding z-score [1] did it give?
A: 0.99

Q: And the PBM binding z-score [2]?
A: 0.634

Q: And the PBM binding z-score [3]?
A: 0.546

Q: And the PBM binding z-score [4]?
A: 0.877

Q: What about the PBM binding z-score [5] of the same sequence?
A: 0.644

Q: What about the PBM binding z-score [6] of the same sequence?
A: 1.79

Q: What about the PBM binding z-score [7] of the same sequence?
A: 0.0413

Q: What about the PBM binding z-score [8] of the same sequence?
A: 1.2

Q: For TCTGCTAGGTCAGTTGGTCTGCTAACGAGCTGCC, which PBM binding z-score [1] is on record?
A: 2.11

Q: And the PBM binding z-score [2]?
A: 1.92

Q: And the PBM binding z-score [3]?
A: 3.27

Q: What about the PBM binding z-score [4] of the same sequence?
A: 0.135

Q: What about the PBM binding z-score [5] of the same sequence?
A: 0.318

Q: What about the PBM binding z-score [6] of the same sequence?
A: 1.08

Q: What about the PBM binding z-score [7] of the same sequence?
A: -0.124

Q: And the PBM binding z-score [8]?
A: -0.575

Q: CATACAGGGTCAGCTCGGCCAGAGTAGGGACGGC was tested. Which PBM binding z-score [1] did it give?
A: 3.1

Q: And the PBM binding z-score [2]?
A: 4.38

Q: What about the PBM binding z-score [3] of the same sequence?
A: 4.49

Q: And the PBM binding z-score [4]?
A: 1.2

Q: And the PBM binding z-score [5]?
A: 3.95

Q: And the PBM binding z-score [6]?
A: 3.01

Q: What about the PBM binding z-score [7] of the same sequence?
A: 0.883

Q: What about the PBM binding z-score [8] of the same sequence?
A: 0.595

Q: What does the source list for CGTCAAAGTTCAACTAAGGTAACGTAAAGCACGC?
A: PBM binding z-score [1]: 4.51; PBM binding z-score [2]: 5.92; PBM binding z-score [3]: 6.41; PBM binding z-score [4]: 4.68; PBM binding z-score [5]: 5.28; PBM binding z-score [6]: 5.33; PBM binding z-score [7]: 1.93; PBM binding z-score [8]: 3.26
